# Bioassay records (PubChem)
# 14-3-3 Bad inh = disrupts binding of bovine 14-3-3 zeta to phospho-Bad peptide | P63103 | TR-FRET 14-3-3zeta/Dy647-pBad peptide displacement, 1 h | inhibition, % at 21.7 µM | hit rate 0.71% among 220,000 | AID 781;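 active means inhibition above about 70%, limit read from the data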;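 further: 0% = full 14-3-3 plus peptide FRET controls and 100% = background without 14-3-3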
# Target sequence (P63103 whole entry, looked up): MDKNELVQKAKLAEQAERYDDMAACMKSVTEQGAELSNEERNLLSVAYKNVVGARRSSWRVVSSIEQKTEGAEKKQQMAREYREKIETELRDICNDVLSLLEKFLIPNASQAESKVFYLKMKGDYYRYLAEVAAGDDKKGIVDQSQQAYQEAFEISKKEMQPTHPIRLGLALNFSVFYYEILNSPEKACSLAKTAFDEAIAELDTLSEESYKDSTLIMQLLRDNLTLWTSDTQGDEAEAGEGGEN
# Mcl1 Noxa PPI = Mcl-1/Noxa interaction inhibition; Q07820; TR-FRET Mcl-1/Noxa peptide binding, 2 h; inhibition, % at 21.7 µM; hit rate 1.5% among 220,000; AID 1022;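 active means compounds that cut the protein-peptide binding signal by more than 50% relative to plate controls in a single-dose test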;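 further: His-tagged Mcl-1 with rhodamine Noxa BH3 peptide and terbium anti-His antibody; 0% = Mcl-1 plus Noxa peptide wells and 100% = peptide-only wells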
# Target sequence (Q07820 whole entry, looked up): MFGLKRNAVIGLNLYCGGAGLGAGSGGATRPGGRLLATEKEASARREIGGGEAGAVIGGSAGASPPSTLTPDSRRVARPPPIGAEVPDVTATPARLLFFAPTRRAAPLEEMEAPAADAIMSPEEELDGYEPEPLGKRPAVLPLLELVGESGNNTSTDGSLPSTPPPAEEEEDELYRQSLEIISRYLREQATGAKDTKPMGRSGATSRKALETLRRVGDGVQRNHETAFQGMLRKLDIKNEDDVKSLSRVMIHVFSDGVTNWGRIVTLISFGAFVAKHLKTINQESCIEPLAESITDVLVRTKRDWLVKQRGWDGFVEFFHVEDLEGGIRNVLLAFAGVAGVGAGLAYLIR
# Hck Nef HTS = human Hck-Nef kinase inhibition; P08631; inhibition, % at 20 µM; hit rate 0.68% among 220,000; Recombinant Hck-YEEI plus Nef, Z-Lyte FRET kinase assay;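 active means Hck-Nef kinase inhibition above about 50%, limit read from the data; inactive means inhibition below that limit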;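 further: 0% = DMSO with Hck plus Nef and 100% = Hck alone without Nef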
# Mcl1 Bid PPI = disrupts binding of human Mcl-1 to Bid peptide | TR-FRET Mcl-1/Bid-Dy647 peptide binding, 1536-well | inhibition, % at 21.7 µM | hit rate 0.97% among 220,000;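 active means compounds that cut the binding signal by more than half at the single screening dose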;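 further: His-tagged Mcl-1 with europium anti-His antibody binding Bid BH3 peptide; 0% = Mcl-1 plus peptide wells and 100% = peptide-only wells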
# eIF4E-4G inh = inhibitors of eIF4E and eIF4G interaction in translation initiation; P63073+Q04637; AID 782; inhibition, % at 21.7 µM; hit rate 0.37% among 220,000; TR-FRET eIF4E-eIF4GI(517-606) binding, 2 h;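 active means inhibition above about 30%, limit read from the data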;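 further: 0% = full FRET control wells and 100% = background wells lacking eIF4GI fragment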
# Mcl-1 Bim block = inhibitors of Bim-Mcl-1 interaction, human. Q07820. Bead-based flow cytometry, Bim peptide-Mcl-1 binding. inhibition, % at 10 µM. hit rate 0.1% among 190,000. AID 1009; in the data active means inhibition above about 40%;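 further: 0% = no compound tracer wells and 100% = peptide blocker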
# Hck-Nef confirm = Hck-Nef kinase inhibition, confirmation | Recombinant Hck-YEEI:Nef, Z-Lyte FRET kinase assay | shares compounds with Hck Nef HTS | hit rate 28% among 1,300 | calls only at 10 µM;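 active means average inhibition of at least 50%, with Z-scores no higher than 3 in both the phospho-tyrosine peptide and fluorescence counterscreens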
# An asterisk follows results filed as active; i = inactive; . = not tested or not shown; + = active, no number. The list is not random: actives were taken first. Their share in the collection is about 3.5%.
SMILES,14-3-3 Bad inh,Mcl1 Noxa PPI,Hck Nef HTS,Mcl1 Bid PPI,eIF4E-4G inh,Mcl-1 Bim block,others
N#CCCn1cc(C(=O)Nc2ccc(F)cc2)c(-c2ccc([N+](=O)[O-])cc2)n1,-10,10,-2,-7,2,11,
CCN(CC)CCN/N=C(\C)c1c(O)[nH]c(=O)[nH]c1=O,3,5,11,-9,3,.,
O=C1NC(=O)N(c2ccccc2)C(=O)/C1=C/c1ccc(Sc2ccccc2)o1,9,29,3,29,8,-2,
O=C1NC(=O)N(c2ccccc2F)C(=O)/C1=C/c1ccc(Sc2nc3ccccc3[nH]2)o1,23,66*,4,31,19,12,
CC(=O)c1c(C)n(C2CCCCC2)c2ccc(O)cc12,-6,20,43,-35,-2,0,
O=c1c2ccccc2nc(-c2ccco2)n1-c1ccccn1,-6,1,-1,-31,-2,-4,
COc1ccccc1N1C(=O)NC(=O)/C(=C/c2ccc3c4c(cccc24)CC3)C1=O,-1,15,6,18,8,-32,
CCCCOCCCn1c(N)c(C(=O)OCCOC)c2nc3ccccc3nc21,.,14,30,-3,.,0,
O=C(O)CCn1cc(C=C2C(=O)NC(=S)NC2=O)c(-c2ccccc2)n1,29,62*,90*,-52,8,2,Hck-Nef confirm=i
Cc1ccc(/C=C2\C(=O)NC(=S)N(c3ccc(F)cc3)C2=O)s1,-12,29,99*,-24,3,0,
COc1ccc(N2C(=O)NC(=O)/C(=C/c3ccc([N+](=O)[O-])s3)C2=O)cc1,2,51*,19,-11,7,.,
COCCn1c(-c2ccccc2)cc(C(=O)O)c1C,.,.,5,.,.,.,
COc1cccc(N2C(=O)NC(=O)/C(=C/c3ccc([N+](=O)[O-])s3)C2=O)c1,7,61*,6,-59,9,.,
N#CC1=C(N)Oc2c(c(=O)sc3ccccc23)C1c1cccnc1 (configuration not stated),-1,0,0,-5,-1,-21,
Nc1cc2nc3ccccc3nc2cc1N,18,51*,57*,-55,36*,.,Hck-Nef confirm=i
CCCCn1c(=O)c(C=Nc2cccnc2Cl)c(O)n(CCCCl)c1=O,11,17,-1,-2,-4,-5,
NC(=S)c1cn(C2OC(CO)C(O)C2O)c2ncnc(N)c12 (configuration not stated),-5,-4,95*,-13,2,.,Hck-Nef confirm=+
COc1cccc(-n2c(/C=C/c3ccc(O)c(O)c3)nc3ccccc3c2=O)c1,-2,56*,-14,-6,3,-1,
CC1(C)CC(CCNCc2ccc3c(c2)OCO3)(Cc2ccccc2)CCO1 (configuration not stated),2,4,21,-7,2,-2,
Cc1ccc(N2C(=O)/C(=C/N3CCN(C(=O)c4ccco4)CC3)C(=O)NC2=S)cc1C,10,8,-1,-41,-9,0,
COc1cccc(N2C(=O)NC(=O)/C(=C/c3ccc4c(c3)Cc3ccccc3-4)C2=O)c1,25,41,115*,9,5,0,
c1ccc(P(c2ccccn2)c2ccccn2)cc1,-18,17,0,-34,0,0,
C=CCN1C(=O)/C(=C/c2cccs2)C(=O)NC1=S,22,.,0,.,16,.,
CC(=O)N1CN2CN(C(C)=O)CC(C(=O)c3ccccc3)(C2)C1,3,-16,4,1,5,-2,
Cc1cc(C)[n+](C2C3CC4CC(C3)CC2C4)o1 (configuration not stated),32,1,1,3,-1,-4,
SMILES,14-3-3 Bad inh,Mcl1 Noxa PPI,Hck Nef HTS,Mcl1 Bid PPI,eIF4E-4G inh,Mcl-1 Bim block,others
Cc1ccc(/C=C2\C(=O)NC(=O)N(CC3CCCO3)C2=O)s1 (configuration not stated),-5,25,9,-32,0,.,
O=C(c1ccc2nc(-c3ccco3)c(-c3ccco3)nc2c1)N1CCC2(CC1)OCCO2,18,78*,.,6,20,4,
COC(=O)C1C(O)C(C)C(O)C(C)/C=C\C=C(/C)C(=O)Nc2c(C)c(OC(C)=O)c3c(c2O)C(=O)C(C)=C2OCOC(=C23)/C(C)=C/C(C)(O)C(O)C(C)C1O (configuration not stated),-8,-5,-5,-34,4,.,
NC(=O)c1ccc(C(=O)Nc2ccc([As](=O)(O)O)cc2)cc1,1,6,1,3,90*,.,
O=c1c2ccccc2nc(-c2ccco2)n1-c1cccnc1,9,97*,0,-20,2,-6,
CC(=O)NNC(=O)CN1C(=O)CN=C(c2ccccc2)c2cc(Br)ccc21,0,-6,20,7,2,0,
COc1ccc(N=C2SCCCN2C)cc1,17,44,7,-2,-12,-4,
COc1ccc(C(C)=O)cc1CC(C(=O)c1ccccc1)N(C)C (configuration not stated),0,0,3,-21,2,-5,
COc1cc2c(cc1O)C[C@H]1NCCc3cc4c(c-2c31)OCO4,0,79*,8,-28,5,6,
CC(C)N1CCN(c2ccc(O)cc2)CC1,-8,54*,3,-67,-7,-6,
Cc1cccc(-n2c(O)c(C=NCCN3CCCCC3)c(=O)[nH]c2=O)c1,-2,-10,17,-10,1,.,
O=C(c1ccncc1)C12CN3CN(CN(C3)C1)C2,85*,-20,0,0,-1,1,
O=C1C=Cc2ccccc2C1=O,32,73*,26,7,1,1,
O=c1[nH]c(=S)[nH]c(O)c1N=Nc1ccc(S(=O)(=O)N2CCc3ccccc32)cc1,-2,56*,19,-35,5,-5,
N#CCCn1cc(C=C2C(=O)NC(=O)NC2=O)c(-c2ccccc2)n1,5,14,32,-34,3,2,
COc1ccc(OCC(=O)N2CCN(C(C)C)CC2)cc1,64,6,9,53*,-1,-1,
CC(C)CC(=O)NC(Oc1ccc(Cl)cc1)C(Cl)(Cl)Cl (configuration not stated),5,-13,0,3,7,0,
Cc1cccc(N2C(=O)/C(=C/N3CCN(C(=O)c4ccco4)CC3)C(=O)NC2=S)c1,18,62*,-1,-27,1,-5,
O=C1NC(=O)C(CCc2ccncc2)(CCc2ccncc2)C(=O)N1Cc1ccccc1,-9,9,21,-13,87*,0,
